Experimental data: PubChem BioAssay AID430 (Sanford-Burnham Center for Chemical Genomics, 2006)
In all, about 63,000 compounds went through this assay and about 1,100 (1.7%) were called active. Rule as the data show it: active = cytotoxicity above about 50%; inactive = the rest. The sample as a whole holds a higher share of actives than the screen did. Measured potencies and affinities stand elsewhere.

Assay: cytotoxicity in HPDE-C7 cells, cell-based, fluorescence, HTS (AID 430);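 also: cells exposed to compound for 48 hours before viability readout; 0% = vehicle and 100% = reference cytotoxic drug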
Conditions: HPDE-C7 pancreatic duct cells viability, at 10 µM, active compounds read high

Row | Compound | cytotoxicity
1 | COc1ccc(C2=NOC(C(=O)NCc3ccco3)C2)cc1OC (stereo unspecified) | 38.7% (inactive)
2 | CCOC(=O)C1=C(c2ccccc2)NC(SCC(=O)Nc2ccc(C)cc2)=C(C#N)C1c1ccco1 (stereo unspecified) | 10.3% (inactive)
3 | Clc1ccc(Cn2nnc(-c3ccc(CN4CCOCC4)cc3)n2)cc1 | -26.4% (inactive)
4 | CC(C)Cn1c(CN(Cc2ccccc2)Cc2ccccc2)nc2c1c(=O)n(C)c(=O)n2C | 51.7% (active)
5 | COc1ccc(NC(=O)C2CCCN(c3c4c(nc5ncnn35)CCC4)C2)cc1 (stereo unspecified) | -37.1% (inactive)
6 | CSc1ncc(Cl)c(C(=O)Nc2ccc(S(=O)(=O)N3CCOCC3)cc2)n1 | 7.9% (inactive)
7 | CNc1sc(C(=O)c2cccs2)c(N)c1-c1nc2ccccc2s1 | 33.3% (inactive)
8 | O=C(CSc1nnc(C2CC2)n1Cc1ccccc1)c1ccc(S(=O)(=O)N2CCOCC2)cc1 | -8.3% (inactive)
9 | Oc1ccc(CNc2ccc(F)cc2)c2cccnc12 | 45.3% (inactive)
10 | CC(C)N=c1cc2n(-c3ccc(Cl)cc3)c3ccccc3nc-2cc1Nc1ccc(Cl)cc1 | 83.5% (active)
11 | Cc1cc(C)c2c(CN3CCN(C/C=C/c4ccccc4)CC3)cc(=O)oc2c1 | 69.9% (active)
12 | CC(=O)CSc1ncnc2nc[nH]c12 | 5.4% (inactive)
13 | CC(C)c1[nH]nc2c1C(c1cccnc1)C(C#N)=C(N)O2 (stereo unspecified) | -15.1% (inactive)
14 | Cn1c(CCCOc2ccc(Cl)cc2Cl)nnc1SCC(=O)Nc1nccs1 | 1% (inactive)
15 | COc1ccc(N2CCN(C(=O)CCNS(=O)(=O)c3ccc(Br)s3)CC2)cc1 | -17.4% (inactive)
16 | CCCCCn1c(N(C)Cc2ccccc2)nc2c1c(=O)[nH]c(=O)n2C | -0.6% (inactive)
17 | CCn1c(COc2ccc3c(c2)OCO3)nnc1SCC(=O)c1ccccc1 | -1.4% (inactive)
18 | CN(C)CCNc1nc(-c2ccco2)c2c(c1C#N)CC(C)(C)OC2 | 2.7% (inactive)
19 | CCCCn1c(=O)[nH]c(=O)c2c1nc(COC(=O)c1c(C)noc1C)n2CCC | -7% (inactive)
20 | Cc1ccc(O)c(Sc2cc(C)ccc2O)c1 | 52.6% (active)
21 | COC(=O)c1c(NC(C)=O)sc2c1CCCC2 | -2% (inactive)
22 | CCC1(CC)Nc2ccccc2C(=O)N1c1ccc(NC(C)=O)cc1 | 10.6% (inactive)
23 | CC(C)Cn1c(N)c(C(=O)NCC2CCCO2)c2nc3ccccc3nc21 (stereo unspecified) | 26.3% (inactive)
24 | COc1ccc(OCC(=O)N(C)Cc2ccccc2)cc1 | -16.7% (inactive)
25 | CCOC(=O)/C=C(\C)Sc1cc(=O)oc2ccccc12 | 78.4% (active)
26 | Cc1cc(OCCCCCNCCO)ccc1Cl | 18.7% (inactive)
27 | CC1=C(C(N)=O)C(c2ccccn2)n2nc(-c3ccccc3Cl)nc2N1 (stereo unspecified) | 13.8% (inactive)
28 | COc1ccc2nc(NC(=O)Cc3ccc(OC)c(S(=O)(=O)N4CCOCC4)c3)sc2c1 | 13.1% (inactive)
